# Assay outcomes from PubChem BioAssay.
# S-ASM inh – inhibitors of human secretory acid sphingomyelinase; P17405; placental ASM, HMU-PC fluorogenic substrate, 60 min; Potency, µM (doses to about 57.5 µM), actives largely listed as inhibitors; actives 0.006% (n = 340,000); AID 504937
#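 Steps: dispense placental human ASM, pin compound, wait 10 min at room temperature, add HMU-PC0 substrate at 9 uM final, incubate 60 min at 37 °C, add stop solution raising pH to 10, read fluorescence.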
# mIDH1 inhibitor – human IDH1 R132H inhibition; Potency, µM (titrated, usually from 76.6 µM), hits mostly inhibitors; IDH1-R132H enzyme, NADPH consumption, diaphorase/resazurin fluorescence; AID 602179; actives 0.093% (n = 390,000); O75874; further: nearly all actives have a fitted effect of over 65% in size
#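 IDH1-R132H (0.5 ug/mL dispensed) in pH 7.5 Tris buffer was preincubated 30 min with compound, then given a substrate mix of 0.016 mM NADPH and 2 mM alpha-KG for 80 min at room temperature; remaining NADPH was read by diaphorase/resazurin fluorescence.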
# ClpP mod – qHTS Assay for Activators of ClpP. purified B. subtilis ClpP, FRET peptide cleavage, 20 min. actives 1.9% (n = 340,000). AID 651965, 2013. Potency, µM (top dose mostly 57.5 µM). ATP-dependent Clp protease proteolytic subunit (Bacillus subtilis (strain 168)), P80244; active means well fitted falling curve with a large enough effect; inconclusive means small, poorly fitted or top-dose-only effect; inactive means no such curve, though single readings can be large or run the other way; further: the source files actives as falling curves though it sought activators and does not explain the sign; nearly all actives have a fitted effect of over 65% in size
# Target sequence (P80244 whole entry, looked up): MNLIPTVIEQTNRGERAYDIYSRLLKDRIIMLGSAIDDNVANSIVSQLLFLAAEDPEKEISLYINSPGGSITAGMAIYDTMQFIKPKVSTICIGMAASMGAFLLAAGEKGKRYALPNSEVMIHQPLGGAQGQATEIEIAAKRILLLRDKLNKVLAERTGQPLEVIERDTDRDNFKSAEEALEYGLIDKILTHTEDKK
#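 Buffer: 100 mM Tris/HCl pH8, 100 mM KCl, 0.05% low protease BSA, 2.5% glycerol, 0.01% Tween-20. ClpP 10 microg/mL final; 20 min RT; delta FRET normalized to ADEP and DMSO controls.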
# RGS4 inh – inhibitors of human regulator of G protein signaling 4. P49798. Transcreener GDP fluorescence polarization, RGS4-accelerated GTP hydrolysis. Potency, µM (series often up to 114 µM), most hits filed as inhibitors. actives 0.039% (n = 390,000); further: nearly all actives have a fitted effect of over 75% in size
# Target sequence (P49798 whole entry, looked up): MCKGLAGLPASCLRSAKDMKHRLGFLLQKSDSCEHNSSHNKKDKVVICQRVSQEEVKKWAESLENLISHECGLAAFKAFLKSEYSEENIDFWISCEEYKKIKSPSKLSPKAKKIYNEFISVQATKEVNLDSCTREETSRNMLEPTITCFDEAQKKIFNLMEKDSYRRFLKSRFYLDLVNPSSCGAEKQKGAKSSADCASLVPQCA
#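 MLSMR compounds (23 nl, pin-transferred) preincubated 10 min at room temperature with a 500nM (2x) first reagent, then RGS4 at 900nM (2x) plus Transcreener GDP mix added; fluorescence polarization (620/688 nm) read before and after 90 min at 30 °C.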
# LDHA block – blocks human lactate dehydrogenase A | P00338 | purified LDHA, NADH/diaphorase-resazurin fluorescence; active compounds read low | activity change, % (values are at about 110 or 230 µM) | actives 0.15% (n = 480,000) | AID 1347041; in the data active means activity change below about -30%; inconclusive means mostly about -25% to -30%
#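 Remaining NADH was detected by diaphorase (0.133 mg/mL) converting 37 µM resazurin to fluorescent resorufin, read at 0 and 20 minutes. The preceding 5-minute room-temperature reaction used 2 nM LDHA, 0.2 mM sodium pyruvate and 0.06 mM NADH at pH 7.4.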
# Mito fusion yeast – inhibitors of mitochondrial division or activators of mitochondrial fusion; AID 485298; Potency, µM (series often up to 46.1 µM), usual class: activators; actives 0.23% (n = 320,000); S. cerevisiae fusion-defective mutant growth rescue, CellTiterGlo 48 h; further: nearly all actives have a fitted effect of over 45% in size
#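 S. cerevisiae fusion-defective temperature-sensitive mutants (e.g. fzo1-1, mgm1-5) grown 48 h at 37C in YPEG (ethanol/glycerol non-fermentable) medium with 23 nl compound per well; growth rescue read as CellTiterGlo luminescence.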
# IDH1 autofl – counter-screen for mutant IDH1 inhibitors: fluorescence interference | 750 tested, under 10 active | shares compounds with mIDH1 inhibitor | Resorufin detection reagent fluorescence interference, cell-free | inhibition of signal, % at 51.2 µM | AID 623980
# IDH1 WT – inhibits human wild-type IDH1, mutant selectivity check | AID 623995 | WT IDH1 enzyme, NADPH diaphorase/resazurin fluorescence | shares compounds with mIDH1 inhibitor | actives 9% (n = 750) | Potency, µM (top dose mostly 115 µM), hits mostly inhibitors; further: nearly all actives have a fitted effect of over 55% in size
# mIDH1 confirm – confirmation of human mutant IDH1 inhibitors; AID 624002; Potency, µM (top dose mostly 76.6 µM), most hits filed as inhibitors; shares compounds with mIDH1 inhibitor; IDH1 R132H enzyme, NADPH diaphorase/resazurin fluorescence; actives 83% (n = 750); further: nearly all actives have a fitted effect of over 50% in size
# Numbers stand for hits; 0 = inactive; ? = inconclusive; - = no result given; [ ] = dose if it differs, or a comment. Shown is part of a subset that was picked to be rich in hits. Unless noted, the call rests on the fitted dose curve; in most records, active means well fitted curve in the direction sought with a large enough effect; inconclusive means small, poorly fitted or top-dose-only effect, or another doubt; inactive means no such curve, though single readings can be large; an effect the other way counts as inactive or inconclusive.
SMILES,S-ASM inh,mIDH1 inhibitor,ClpP mod,RGS4 inh,LDHA block,Mito fusion yeast,IDH1 autofl,IDH1 WT,mIDH1 confirm
CC(=O)NS(=O)(=O)c1ccc(N=c2ssc3c2-c2cc(C)ccc2NC3(C)C)cc1,0,?,0,0,0,0,0,0,44.7µM
Cc1c(C#N)c(N)nc2c3c(sc12)NC(=O)CC3c1c(F)cccc1Cl (stereo not drawn),-,-,-,-,0,-,-,-,-
CCOC(=O)c1cc(-c2ccncc2)nc2c1c(C)nn2-c1ccccn1,0,?,0,0,0,0,0,?,22.4µM
COc1ccc(CN(Cc2nc3ccccc3c(=O)[nH]2)C(=O)NC2CCCCC2)cc1,0,?,0,0,0,0,0,0,28µM
COc1ccc(-c2nc(-c3ccccc3)c(-c3ccccc3)[nH]2)cc1Br,-,0,0,0,0,-,-,-,-
CN1CC=C2C(C#N)=C(N)C(C#N)(C#N)C(c3ccsc3)C2C1 (stereo not drawn),0,?,?,0[11.4 µM],0,0,0,0,?
Cc1ccc(CSC2=Nc3ccccc3C3=NC(CCC(=O)NCCc4ccccc4)C(=O)N23)cc1 (stereo not drawn),-,?,0,0,0,-,0,0,0
CSc1nc(N(C)NC(=O)c2ccc(Cl)cc2)c2ccccc2n1,0,46.5µM,?,0,0,0,0,0,22.4µM
COc1cccc(Cn2c(=O)n(-c3cccc(Cl)c3C)c(=O)c3c4c(sc32)CN(C(C)=O)CC4)c1,-,35µM,0,0,0,-,0,20µM,25µM
COc1cc2c3c(c1)C1(C(=O)N3C(C)(C)C=C2C)C(C#N)=C(N)Oc2cc(O)ccc21 (stereo not drawn),0,29µM,0,0,0,0,0,0,16µM
N=C(N)SCCc1cccc(CCSC(=N)N)c1,0,0,0,0,0,-,-,-,-
COc1ccc(N2CCc3c(C)nc4c(OC)cccc4c32)cc1,0,0,0,0,0,0,-,-,-
O=S(=O)(c1ccc(NC(=S)N/N=C/c2cccc(Oc3ccccc3)c2)cc1)N1CCOCC1,0,?,-,0,0,0,0,0,?
CC(=O)OCC(=O)[C@@]12OC3(CCCC3)O[C@@H]1C[C@H]1[C@@H]3CCC4=CC(=O)C=C[C@]4(C)[C@@]3(F)[C@@H](O)C[C@@]12C,0,14µM,0,0,0,0,0,0,7.1µM
Cc1ccc2nc(-c3ccc(F)cc3)c(NC(C)(C)CC(C)(C)C)n2c1,-,0,?,0,0,-,-,-,-
COc1cc(C2C(C#N)=C(N)N(c3sc4c(c3C#N)CCCC4)C3=C2C(=O)CC(C)(C)C3)cc(OC)c1OC (stereo not drawn),0,?,0,0,0,0,0,0,7.94µM
Cn1nc(C(=O)OC/C(O)=C(/C#N)c2nc3ccccc3[nH]2)c2ccccc2c1=O,-,-,-,-,0,-,-,-,-
O=C(O)/C=C/c1cccc([N+](=O)[O-])c1,-,-,-,-,0,-,-,-,-
COc1cc(C(=O)Nc2ccc3oc(C)nc3c2)cc(OC)c1Br,-,-,-,-,0,-,-,-,-
COc1ccc(CN(CCC(c2ccc(F)cc2)C2CCOC(C)(C)C2)C(=O)c2ccco2)cc1 (stereo not drawn),0,?,-,0,0,0,0,0,?
Cc1cc(C)cc(N(CC(=O)NC2CCCCC2)C(=O)c2ccc(C)s2)c1,0,?,0,0,0,0,0,0,20µM
Cc1ccccc1N=C1c2cc([N+](=O)[O-])ccc2-c2ncccc21,0,?,0,0,0,0,0,0,22.4µM
